Data: the supplement of paper PMC11150407
“And” between values parts separate entries of the source, which are not always exact repeats. Equal values may be shown once. Where a name gives a salt, the structure may show the parent alone. Out of some 2,100 compounds screened, about 180 (8.6%) showed an effect of 50% or more. The full list was thinned out, with strong results kept by preference.

Each compound was assayed on MOLM1 and UCSD/AML1 (averaged) (assay: cell viability relative to DMSO control (POC); higher = less growth inhibition). Settings: 1 µM; 72 h.
Description: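 Primary viability screen in the 3q26 EVI1-high AML cell lines MOLM1 and UCSD/AML1 (1.5e3 cells/well, 384-well), compounds at 1 uM for 72 h. ATP CellTiter-Glo read-out given as percent of viable cells over DMSO control (POC), averaged over duplicates. DMSO was the negative control and 5 uM etoposide the positive control. This mapping covers the MicroSource Spectrum and Selleck anticancer libraries (drug names).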

Compound | cell viability
COc1cc2c(cc1OC)-c1cc3ccc(OC)c(OC)c3c[n+]1CC2 | 95.7% and 88.9%
CC(=O)O[C@@H]1CC2C(C)(C)[C@H](O)CC[C@]2(C)C2CC[C@@]3(C)[C@H](c4ccoc4)OC(=O)C4OC43[C@@]21C (stereo partly drawn) [alpha-DIHYDROGEDUNOL] | 123%
COc1ccc(-c2coc3c(O)c(OC)ccc3c2=O)cc1 | 94.6%
CNC(=O)c1ccc(C)c(-n2c(C)cc(OCc3ccc(F)cc3F)c(Br)c2=O)c1 | 87.5%
CO[C@H]1C[C@@H]2CC[C@@H](C)[C@@](O)(O2)C(=O)C(=O)N2CCCC[C@H]2C(=O)O[C@H]([C@H](C)C[C@@H]2CC[C@@H](O)[C@H](OC)C2)CC(=O)[C@H](C)/C=C(\C)[C@@H](O)[C@@H](OC)C(=O)[C@H](C)C[C@H](C)/C=C/C=C/C=C/1C [Rapamycin (Sirolimus)] | 41.5%
CO[C@H]1C[C@@H]2CC[C@@H](C)[C@@](O)(O2)C(=O)C(=O)N2CCCC[C@H]2C(=O)O[C@H]([C@H](C)C[C@@H]2CC[C@@H](O)[C@H](OC)C2)CC(=O)[C@H](C)/C=C(\C)[C@@H](O)[C@@H](OC)C(=O)[C@H](C)C[C@H](C)/C=C/C=C/C=C/1C | 44%
C=CC[C@@H]1/C=C(\C)C[C@H](C)C[C@H](OC)[C@H]2O[C@@](O)(C(=O)C(=O)N3CCCC[C@H]3C(=O)O[C@H](/C(C)=C/[C@@H]3CC[C@@H](O)[C@H](OC)C3)[C@H](C)[C@@H](O)CC1=O)[C@H](C)C[C@@H]2OC | 85.3%
CO[C@H]1C[C@@H]2CC[C@@H](C)[C@@](O)(O2)C(=O)C(=O)N2CCCC[C@H]2C(=O)O[C@H]([C@H](C)C[C@@H]2CC[C@@H](OCCO)[C@H](OC)C2)CC(=O)[C@H](C)/C=C(\C)[C@@H](O)[C@@H](OC)C(=O)[C@H](C)C[C@H](C)/C=C/C=C/C=C/1C [Everolimus (RAD001)] | 50.2%
CO[C@H]1C[C@@H]2CC[C@@H](C)[C@@](O)(O2)C(=O)C(=O)N2CCCC[C@H]2C(=O)O[C@H]([C@H](C)C[C@@H]2CC[C@@H](OC(=O)C(C)(CO)CO)[C@H](OC)C2)CC(=O)[C@H](C)/C=C(\C)[C@@H](O)[C@@H](OC)C(=O)[C@H](C)C[C@H](C)/C=C/C=C/C=C/1C | 11%
O=c1cc(-c2cccc3c2Sc2ccccc2S3)oc(N2CCOCC2)c1 | 69.4%
O=C(O)CCCCCCCCCCCC[C@@H]1C=CCC1 | 93.9%
CS(=O)(=O)CCCCN=C=S | 84.4%
COc1ccc(-c2oc3cc(OC)c(OC)c(OC)c3c(=O)c2OC)cc1OC | 101%
CC(=O)OCC(=O)[C@@]1(O)CCC2C3CCC4=CC(=O)C=C[C@]4(C)[C@@]3(F)[C@@H](O)C[C@@]21C (stereo partly drawn) | 78.1%
N#CCNC(=O)c1ccc(-c2ccnc(Nc3ccc(N4CCOCC4)cc3)n2)cc1 [Momelotinib (CYT387)] | 51.4%
Cc1nc(N)sc1-c1ccnc(Nc2ccc(N3CCOCC3)cc2)n1 | 46.7%
O=C(O)c1ccccc1 | 98.9%
CC(CCC(=O)O)[C@H]1CCC2C3C[C@H](O)[C@@H]4C[C@H](O)CC[C@]4(C)C3CC[C@@]21C (stereo partly drawn) [alpha-HYDROXYDEOXYCHOLIC ACID] | 107%
CC(C)(C)c1cnc(CSc2cnc(NC(=O)C3CCNCC3)s2)o1 | 2.81%
Cc1cc(/C=C/c2ccc3cc(N(C)C)ccc3[n+]2C)c(C)n1-c1ccccc1 | 29.3%
C[C@@H]1CC[C@@]23CCC4(C)[C@@](C=CC5[C@@]6(C)CC[C@H](O)C(C)(C)C6CC[C@]54C)(OC2=O)C3[C@H]1C (stereo partly drawn) | 90.8%
C=C1C(=O)[C@]23[C@H](CC[C@@H]1[C@@H]2O)[C@]12CO[C@@]3(O)[C@H](O)[C@H]1C(C)(C)CC[C@@H]2O | 94.3%
CC1(C)CC2C1CCC1(C)OC2(C)CCC1O (stereo not drawn) | 91.4%
CC(C)=CCC/C(C)=C/COc1ccc2ccc(=O)oc2c1 | 92.6%
CC(C)(C)NCC(O)c1ccc(O)c(CO)c1 (racemic) | 93.2%
O=C(O)c1cc2cc(Cl)ccc2[nH]1 | 98.1%

Compound | cell viability
O=C1c2c(O)ccc(O)c2C(=O)c2c(NCCNCCO)ccc(NCCNCCO)c21 [Mitoxantrone Hydrochloride] | 2.15%
O=C1c2cccc(O)c2C(=O)c2c(O)cccc21 | 104%
O=C1c2c(O)ccc(O)c2C(=O)c2c(NCCNCCO)ccc(NCCNCCO)c21 | 8.27%
O=C1c2c(O)cccc2Cc2cccc(O)c21 | 102%
NCCOB(c1ccccc1)c1ccccc1 | 117%
CC(C)CCC[C@@H](C)[C@H]1CC[C@H]2[C@@H]3CC(=O)[C@H]4C[C@@H](O)CC[C@]4(C)[C@H]3CC[C@]12C [5alpha-CHOLESTAN-3beta-OL-6-ONE] | 107%
Cc1ccc(C(=O)N(CCCN)[C@@H](c2nc3cc(Cl)ccc3c(=O)n2Cc2ccccc2)C(C)C)cc1 | 15.3%
Cc1ccc(C(=O)N(CCCN)[C@@H](c2oc3cc(Cl)ccc3c(=O)c2Cc2ccccc2)C(C)C)cc1 | 13.4%
CC(=O)O[C@@H]1C[C@H]2C(C)(C)C(=O)CC[C@]2(C)[C@H]2CC[C@@]3(C)[C@H](c4ccoc4)OC(=O)[C@H]4O[C@]43[C@@]21C | 100%
CNC(=O)c1ccc(N2C(=S)N(c3ccc(C#N)c(C(F)(F)F)c3)C(=O)C2(C)C)cc1F [MDV3100 (Enzalutamide)] | 102%
CC(C)CC(NC(=O)[C@H](C)N)C(=O)O (mixture of isomers) | 105%
COc1cc(C)c(C(=O)Oc2cc(C)c(C(=O)O)c(O)c2C)c(OC)c1C | 109%
CNS(=O)(=O)c1ccc(NC(=O)c2ccccc2C(=O)O)cc1 | 110%
Nc1nc(=O)c2[nH]c(=O)cnc2[nH]1 | 112%
C[C@]12CCC(=O)C=C1C=C[C@@H]1[C@@H]2CC[C@@]2(C)[C@H]1CC[C@@]21CCC(=O)O1 | 83.2%
CN1CCC(CNc2ccc3ncc(-c4cccc(OC(F)(F)F)c4)n3n2)CC1 [SGI-1776 free base] | 80%
O=c1c(O)cc([C@H]2Oc3cc(O)cc(O)c3C[C@H]2O)cc2c([C@H]3Oc4cc(O)cc(O)c4C[C@H]3O)cc(O)c(O)c12 | 104%
CN1CCN(CCOc2cc(OC3CCOCC3)c3c(Nc4c(Cl)ccc5c4OCO5)ncnc3c2)CC1 [Saracatinib (AZD0530)] | 47.7%
C=CC(=O)N1CCC[C@@H](n2nc(-c3ccc(Oc4ccccc4)cc3)c3c(N)ncnc32)C1 | 60.3%
Cc1ccc2c(c1)CC[C@H]1CC(=O)CC[C@]21C | 104%
CC(=O)N1CCCC1C(=O)O (stereo not drawn) | 108%
O=C[C@H](O)[C@@H](O)[C@H](O)CO | 121%
CN(N=O)C(=O)N[C@@H](C=O)[C@@H](O)[C@H](O)[C@H](O)CO [Streptozotocin (Zanosar)] | 37.4%
CC(=O)N[C@@H](C=O)[C@@H](O)[C@H](O)[C@H](O)CO | 107%
CC(=O)O[C@H]1CC[C@]2(C)[C@H]3CC=C4[C@@H]5CC(C)(C)CC[C@]5(C(=O)O)CC[C@@]4(C)[C@]3(C)CC[C@H]2C1(C)C | 102%
COC(=O)[C@@]1(C)CCC[C@]2(C)c3ccc(O)c(C(C)C)c3CCC12 (stereo partly drawn) | 109%

Compound | cell viability
COC(=O)c1cc(O)c(=O)c2c(O)c(O)ccc2c1 | 109%
Cc1cnc(-c2cnc(NCCNc3ccc(C#N)cn3)nc2-c2ccc(Cl)cc2Cl)[nH]1 | 133%
Cc1cc(=O)oc2c(O)c(O)ccc12 | 93.6%
C=C1CCC(C2CC(=O)OC2=O)C(=O)CCC2C1CC2(C)C (stereo not drawn) | 104%
FC(F)c1nc2ccccc2n1-c1nc(N2CCOCC2)nc(N2CCOCC2)n1 | 26.8%
CCOC(=O)c1c(C)cc(O)c(C=O)c1O | 98.9%
CC(=O)/C(=C\c1ccccc1)CC(=O)O | 118%
COC(=O)C[C@H]1C(C)(C)C(=O)[C@@H]2CC3=C(CC[C@]4(C)C3=CC(=O)O[C@H]4c3ccoc3)[C@@]1(C)C2=O | 93.4%
CN1CCN(c2cccc(Nc3nc4c(-c5ccc(S(C)(=O)=O)cc5)cccn4n3)c2)CC1 | 33.3%
CC1=CC2C(CC1=O)C(C)=CCC2C(C)C (stereo not drawn) | 92.7%
COc1ccc(-c2cc(=O)c3c(OC)c(OC)c(OC)c(OC)c3o2)cc1 | 89.9%
CC(=O)/N=c1/sc(S(N)(=O)=O)nn1C | 112%
CSCC[C@H](NC=O)C(=O)N[C@@H](Cc1ccccc1)C(=O)O | 105%
CC(=O)O[C@@H]1CC[C@@]2(C)C(C[C@@H](OC(C)=O)[C@@]3(C)C4=CC(=O)O[C@@H](c5ccoc5)[C@]4(C)CCC23)C1(C)C (stereo partly drawn) [3alpha-ACETOXYDIHYDRODEOXYGEDUNIN] | 82%
Oc1cccc(-c2nc(N3CCOCC3)c3oc4ncccc4c3n2)c1 | 25.7%
Nc1ccc(C(=O)Nc2cccc(-c3nc(N4CCOCC4)c4oc5ncccc5c4n3)c2)cn1 | 52.7%
O=c1cc(N2CCOCC2)oc2c(-c3ccccc3)cccc12 | 73.8%
OC[C@H]1O[C@@H](OCCc2ccc(O)cc2)[C@H](O)[C@@H](O)[C@@H]1O | 107%
CC(=O)O[C@H]1CC[C@]2(C)C3=C(CC[C@H]2C1(C)C)[C@]1(C)CC[C@H]([C@H](C)CCC=C(C)C)[C@@]1(C)CC3 | 94.1%
CCn1c(-c2nonc2N)nc2c(C#CC(C)(C)O)ncc(OC[C@H]3CCCNC3)c21 | 54%
CCCCC[C@H](CC(=O)O)C(=O)O | 111%
C[N+](C)(C)CCCCCC[N+](C)(C)C | 114%
CCCCCCCCCCCCCCCCCCCCCCO | 101%
CCCCCCCCCCCCCCCC[N+](C)(C)C | 43.7%
COc1cc(OC)c(-c2c(OC)cc(OC)cc2OC)c(OC)c1 | 104%
CC1CCC2(OC1)OC1CC3C4CCC5C[C@@H](O)CCC5(C)C4=CCC3(C)C1[C@@H]2C (stereo partly drawn) [3beta-HYDROXYISOALLOSPIROST-9(11)-ENE] | 91.8%
